# D2 PAM-1: Beta-Arrestin HTS for Positive Allosteric Modulators of the Human D2 Dopamine Receptor: Potentiators; AID 624464, 2012; 360,000 tested, 0.23% active; DiscoveRx D2 beta-arrestin cells, luminescence, 90 min; 100% = 57 uM dopamine signal; D(2) dopamine receptor (Homo sapiens), P14416; potentiation, % (concentration not given with the values); in the data active = potentiation above about 50%; inconclusive = mostly about 30% to 49%
#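 PathHunter beta-arrestin assay in DiscoveRx D2 cells. Compounds were added with an EC20 of dopamine (50 nM final) for 90 min at 37 deg C. Luminescence was read 1 h after detection reagent, with 57 uM dopamine as the EC100 control.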
# D2 antagonist: HTS Assay for Allosteric Antagonists of the Human D2 Dopamine Receptor: Primary Screen for Antagonists; D(2) dopamine receptor (Homo sapiens), P14416; HEK293 TREx D2 cells, calcium flux, dopamine EC80; inhibition, % at 10 µM; 340,000 tested, 2% active; in the data active = inhibition above about 30%; inactive = below that, where a call was filed
#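 Compounds are added to dye-loaded, induced HEK293 T-REx cells coupled to calcium release via D2; after a 3 min kinetic read an EC80 dopamine stimulus is given and fluorescence is recorded for 3 more min.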
# D2 ag-1: Beta-Arrestin HTS for Positive Allosteric Modulators of the Human D2 Dopamine Receptor: Agonists; AID 624465, 2012; activation, % (test concentration not listed); 360,000 tested, 0.084% active; D(2) dopamine receptor (Homo sapiens), P14416; DiscoveRx PathHunter D2 beta-arrestin, luminescence, 90 min; 100% = 57 uM dopamine signal; in the data active = activation above about 40%; inconclusive = between about 15% and that limit
#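 DiscoveRx PathHunter D2 beta-arrestin cells (2,100/well) attached overnight, then compound-stimulated 90 min at 37 C in HBSS/10 mM HEPES/0.1% Tween-20 buffer; beta-galactosidase complementation read by luminescence after 1 h at ambient temperature. Dopamine 57 uM final (EC100) as control.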
# D2 ag-2: HTS Assay for Allosteric Agonists of the Human D2 Dopamine Receptor: Primary Screen for Agonists | HEK293 T-REx D2 cells, calcium flux agonist mode | D(2) dopamine receptor (Homo sapiens), P14416 | activation, % at 2 µM | AID 485358, 2010 | 340,000 tested, 0.53% active;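 active = activation over 3 SD above normal in the single-dose calcium agonist read, cut at about 30% in these data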
#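 Calcium-flux readout, 1 cycle/sec over 180 s following compound pin transfer, in inducible HEK293 Trex D2 cells (force-coupled); dopamine controls included. Positive calcium responses during this window marked compounds as potential agonists.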
# D2 PAM-2: HTS Assay for Positive Allosteric Modulators of the Human D2 Dopamine Receptor: Primary Screen for Potentiators; D(2) dopamine receptor (Homo sapiens), P14416; HEK293 T-REx D2, calcium flux, EC20 dopamine potentiation; potentiation, % at 10 µM; 340,000 tested, 0.34% active; AID 485347, 2010;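 active = potentiation over 3 SD above the plate norm, cut at about 30% in these data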
#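 Potentiation of an EC20 dopamine calcium response measured kinetically over 180 s, after a preceding 180 s compound-only read flagging agonists. Cells: inducible Hek293 Trex D2 line, 4000/well, cultured overnight at 30 C before dye loading.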
# D3 ag: qHTS of D3 Dopamine Receptor Agonist: D3 Dopamine Receptor B-arrestin Agonist Confirmatory Assay. shares compounds with D2 ag-2. DiscoveRx D3 beta-arrestin cells, luminescence, 90 min. Potency, µM (doses to about 76.9 µM), hits mostly activators. 2,300 tested, 4% active; also: nearly all actives have a fitted effect of over 70% in size
# Target sequence (P35462 whole entry, looked up): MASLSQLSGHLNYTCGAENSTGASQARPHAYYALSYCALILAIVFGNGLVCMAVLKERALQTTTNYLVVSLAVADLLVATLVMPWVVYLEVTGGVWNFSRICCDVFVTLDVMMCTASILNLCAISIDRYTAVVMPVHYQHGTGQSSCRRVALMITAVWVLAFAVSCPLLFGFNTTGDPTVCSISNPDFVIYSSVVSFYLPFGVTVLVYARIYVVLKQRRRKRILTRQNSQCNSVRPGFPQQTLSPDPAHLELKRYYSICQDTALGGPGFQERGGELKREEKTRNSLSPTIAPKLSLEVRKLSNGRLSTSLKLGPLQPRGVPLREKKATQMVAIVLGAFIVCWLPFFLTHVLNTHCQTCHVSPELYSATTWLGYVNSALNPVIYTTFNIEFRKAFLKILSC
# D2 ag-3: qHTS of D3 Dopamine Receptor Agonist: D2 Dopamine Receptor B-arrestin Agonist Counterscreen; shares compounds with D2 ag-2; DiscoveRx PathHunter D2 beta-arrestin, luminescence, 90 min; response scale: percent relative to full dopamine signal; Potency, µM (highest dose often 76.9 µM), usual class: activators; 2,300 tested, 5.9% active; also: nearly all actives have a fitted effect of over 70% in size
# Numbers stand for hits; . = inactive; ? = inconclusive; / = not tested or not shown. Shown are actives, neighbours in structure and some others; about 2.4% of the full set was active somewhere. Unless noted, calls follow the shape of the dose curve; as a rule, active = well fitted activation curve with a large enough effect; inconclusive = small, poorly fitted or top-dose-only effect; inactive = flat fitted curve, though single readings scatter.
SMILES,D2 PAM-1,D2 antagonist,D2 ag-1,D2 ag-2,D2 PAM-2,D3 ag,D2 ag-3
CCOc1ccccc1CNC(=O)c1[nH]c2ccccc2c1Sc1ccccc1,/,/,/,.,.,/,/
CCOC(=O)c1cnc(-n2nc(C)cc2C)nc1Nc1ccccc1OC,/,.,/,.,.,/,/
CCOC(=O)N1CCC(NCCNC(=O)c2ccccc2Cl)CC1,.,56,.,.,.,.,.
O=C(NCc1n[nH]c(=O)c2ccccc12)C1CC(=O)N(c2ccc(Cl)cc2)C1 (configuration not stated),.,.,.,.,.,.,.
Nc1nc(N)nc(-c2ccc(Cl)c(Cl)c2)n1,.,.,.,.,.,.,.
CCOC(=O)N1CCC(NCCNC(=O)c2ccco2)CC1,.,38,.,76,.,.,.
Cc1nc2c(-c3ccc(Cl)cc3)c(C)[nH]n2c(=O)c1Cc1ccccc1,.,.,.,.,.,/,/
Cc1cccc(NC(=O)CSc2nc3ccccc3c3nc(CCn4cncc4C)nn23)c1,/,/,/,.,.,/,/
O=C(NC1CCCC1)c1ccccc1-c1ccccc1,.,.,.,.,.,/,/
COC(=O)c1sc2cccc(F)c2c1S(=O)(=O)N1CCN(c2ccc(F)cc2)CC1,/,/,/,.,.,/,/
Cc1cc(C)n2nc(C(=O)NCCc3ccccc3)nc2n1,.,.,.,.,.,/,/
O=C(NNC1CCN(Cc2ccccc2)CC1)c1ccccc1,.,/,.,/,/,/,/
CCc1cccc(C)c1NC(=O)CN1C(=O)c2c(c3ccccc3n2C)C1c1ccc(OC)cc1 (configuration not stated),/,/,/,.,.,/,/
COc1ccc(-c2nc(CN3CCN(C(=O)c4ccco4)CC3)c(C)o2)c(OC)c1C,?,92,46,102,.,?,?
CCOC(=O)Cn1nnnc1CN(Cc1ccc(OC)cc1)Cc1cc2cc(CC)ccc2[nH]c1=O,.,.,.,.,.,.,.
CC(C)N1CCN(CC2COc3ccccc3O2)CC1 (configuration not stated),.,.,.,35,.,.,.
COc1cc(Br)cc(CN2CCN(c3ncccn3)CC2)c1O,81,74,52,76,.,?,7.9µM
N#C/C(=C/c1ccc(N2CCOCC2)o1)c1nc2ccccc2[nH]1,.,.,.,.,.,?,.
O=C(Nc1cc(-c2ccc(Cl)cc2)no1)c1ccc(F)cc1,/,/,/,/,.,/,/
COc1cc(CN2CCC(C(=O)N3CCN(c4ccccc4F)CC3)CC2)ccc1O,.,39,.,39,.,?,.
COc1cc(CN2CCCC(CO)(Cc3ccccc3F)C2)ccc1O (configuration not stated),.,.,.,.,.,/,/
Cc1ccc(S(=O)(=O)N2CCCc3cc(NC(=O)c4ccc(C(C)(C)C)cc4)ccc32)cc1,/,/,/,.,.,/,/
Cc1ccc2c(c1)[C@H]1[C@H](CO2)[C@H](c2ccccc2)[C@]2(C)C(=O)N(Cc3ccc(Cl)cc3)CC(=O)N12,.,.,.,.,.,.,.
CCOC(=O)C(NCCCCl)c1ccccc1 (configuration not stated),.,.,.,35,.,.,.
O=C(CSC1=N/C(=C/c2ccc(Cl)c(Cl)c2)C(=O)N1c1ccccc1F)NC1CC1,.,52.1,.,.,.,.,.
CCOC(=O)N1CCN(CC(=O)Nc2ccc(Oc3ccccc3)cc2)CC1,.,43,44,56,.,?,?
